SARS PLpro yeast: SARS-CoV PLP inhibition in yeast. S. cerevisiae expressing SARS-CoV PLpro, growth rescue. Potency, µM (highest dose often 32.9 µM), inactives show at the highest dose activity, positive = growth rescue, usual class: activators. 330,000 compounds, 0.19% hits. AID 485353; calls by dose curve; also: potency is read from the fitted curve at half-maximal effect; 0% is about no effect; nearly all actives have a fitted effect of over 55% in size
CHX counter: counter-screen for Shiga toxin inhibitors: cycloheximide protein synthesis inhibition; cell reporter, cycloheximide protein synthesis inhibition counterscreen; max response, %; 300,000 compounds, 12% hits; AID 2314; in the data active = max response mostly above about 13%, no sharp cut-off; inactive = mostly below about 14%; also: read at 38.3 µM for the half of the compounds with a filed dose; 0% is about no effect
NS1 inh: influenza NS1 inhibition; Potency, µM (top dose mostly 46.1 µM), inactives show at the top dose activity, positive = more growth; 270,000 compounds, 0.4% hits; calls by dose curve; also: potency is read from the fitted curve at half-maximal effect; actives are rising curves; nearly all actives have a fitted effect of over 50% in size
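A cell-based growth assay was used: compounds that relieve NS1-induced slow growth of budding yeast raise OD600. Assay medium was yeast nitrogen base with ammonium sulphate and -URA supplement, pH 6.0, with 2% galactose.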
Pf growth 48h: P. falciparum growth inhibition at 48 hours (one generation). P. falciparum luciferase growth in erythrocytes, 48 h. Potency, µM (highest dose often 28.7 µM), without a hit: at the highest dose activity change, negative = inhibition, usual class: inhibitors. 310,000 compounds, 5.9% hits. AID 504832; also: potency is read from the fitted curve at half-maximal effect; % is scaled to controls: 0 for no effect and ±100 for the full control effect
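Compounds are pin-transferred into medium, infected erythrocytes (2% hematocrit, 0.1% parasitemia final) are added, and plates sit one parasite generation at 37 C in 5% CO2. Detection reagent is then added and luminescence measured.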
Shiga inhibitor: blocks Shiga toxin action in Vero cells; Vero cells, Shiga toxin protein synthesis inhibition reporter; inhibition, % at 38.7 µM; 290,000 compounds, 9.2% hits; in the data active = inhibition mostly above about 28%, no sharp cut-off; inactive = mostly below about 43%; also: 0% is about no effect
Pf growth 96h: P. falciparum growth inhibition at 96 hour, primary screen for plastid delayed-death inhibitors. AID 504834. 320,000 compounds, 6.9% hits. P. falciparum luciferase reporter growth, 96 h. Potency, µM (doses to about 28.7 µM), for inactives: top-dose activity change, negative = inhibition, most hits filed as inhibitors; also: potency is read from the fitted curve at half-maximal effect; % is scaled to controls: 0 for no effect and ±100 for the full control effect
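Erythrocytes infected with luciferase-expressing P. falciparum were dispensed at 2% hematocrit and 0.05% parasitemia (final), then incubated with compounds 96 hours at 37 C in 5% CO2. Luminescence after detection reagent addition reported growth.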
Starred values were filed as active, the others as inactive. Most compounds without a hit are left out; they make up all but 21% or so of the library. Unless noted, calls follow the shape of the dose curve; as a rule, active = well fitted inhibition curve with a large enough effect; inconclusive = small, poorly fitted or top-dose-only effect, or another doubt; inactive = no such curve, though single readings can be large or run the other way.

Screening CCc1cccc(NS(=O)(=O)c2c(C)nc3sc(CC)nn3c2=O)c1 returned SARS PLpro yeast 0%, CHX counter -1, NS1 inh 2%, Pf growth 48h 28%, Shiga inhibitor -1 and Pf growth 96h inconclusive.
`COc1cccc(C2CC(c3cccc(NS(C)(=O)=O)c3)=NN2C(=O)c2ccccc2)c1OC` (stereo not drawn) gave SARS PLpro yeast -5%, CHX counter -2, NS1 inh inconclusive, Pf growth 48h 1.9µM*, Shiga inhibitor -12 and Pf growth 96h inconclusive.
CC(C)NC(=O)C(OC(=O)c1ccccc1)C(OC(=O)c1ccccc1)C(=O)O (stereo not drawn) was read as SARS PLpro yeast 6%, CHX counter -3, NS1 inh 3%, Pf growth 48h inconclusive, Shiga inhibitor -13 and Pf growth 96h inconclusive.
COc1ccc(NC2CCCN(C(=O)c3cccc(N4CCNC4=O)c3)C2)cc1 (stereo not drawn) was read as SARS PLpro yeast 0%, CHX counter -11, NS1 inh 13%, Pf growth 48h inconclusive, Shiga inhibitor -12 and Pf growth 96h 1%.
`Cc1cc(C)cc(N2C(=O)CSC2c2cccs2)c1` (stereo not drawn) gave SARS PLpro yeast -4%, CHX counter -3, NS1 inh 6%, Pf growth 48h inconclusive, Shiga inhibitor 17 and Pf growth 96h 39%.
Screening COc1ccccc1[C@@H]1C(c2cccc(Cl)c2)=NN(c2ccccc2)[C@H]1C(=O)N1CCOC1=O returned SARS PLpro yeast -7%, CHX counter 9, NS1 inh 15%, Pf growth 48h 15µM*, Shiga inhibitor 12 and Pf growth 96h 10µM*.
Clc1ccc2oc(-c3cccnc3)nc2c1 was read as SARS PLpro yeast 0%, CHX counter 47*, NS1 inh -3%, Pf growth 48h 143% and Shiga inhibitor 85*.
For CCOc1ccc(-c2csc(NC(=O)CSC3=NC(=O)CN3C(C)=O)n2)c2ccccc12 the results were SARS PLpro yeast 4%, CHX counter -6, NS1 inh inconclusive, Pf growth 48h inconclusive, Shiga inhibitor -10 and Pf growth 96h 10µM*.
`COc1ccccc1/C=C/C=C(\C#N)C(=O)NC(C)c1ccccc1` (stereo not drawn) gave SARS PLpro yeast -6%, CHX counter 11*, NS1 inh 14%, Pf growth 48h inconclusive, Shiga inhibitor -2 and Pf growth 96h -28%.
For [O-][N+]1=C(c2cccs2)CN(O)C1 the results were SARS PLpro yeast 10%, CHX counter -8, NS1 inh 5%, Pf growth 48h -1%, Shiga inhibitor -19 and Pf growth 96h 1.7µM*.
`Cc1cc(Cl)c2oc(C(=O)NC3CCC(O)CC3)c(C)c2c1` (stereo not drawn) gave CHX counter 21*, NS1 inh -8%, Pf growth 48h 36% and Pf growth 96h 0%.
O=C(Nc1ccccc1Cl)c1ccc(=O)[nH]n1 was read as SARS PLpro yeast 1%, CHX counter -2, NS1 inh 2%, Pf growth 48h 29%, Shiga inhibitor -3 and Pf growth 96h 7%.
Screening CCOc1ccc(NC(=O)c2ccc(NC(=O)Cc3n[nH]c(=O)c4ccccc34)cc2)cc1 returned SARS PLpro yeast 2%, CHX counter 10, NS1 inh 8%, Pf growth 48h -35%, Shiga inhibitor 11 and Pf growth 96h -25%.
CCOc1cc(C2C(C#N)=C(N)OC(C)=C2C(C)=O)c(Br)c(Br)c1OC(C)C (stereo not drawn) was read as SARS PLpro yeast -17%, CHX counter -3, NS1 inh -2%, Pf growth 48h 3.3µM*, Shiga inhibitor 15 and Pf growth 96h 8.3µM*.
For CN(CCN1CCc2ccccc2C1)Cc1nc(-c2ccc3c(c2)OCO3)no1 the results were SARS PLpro yeast -1%, CHX counter -1, NS1 inh -2%, Pf growth 48h 17%, Shiga inhibitor -8 and Pf growth 96h inconclusive.
For O=C(COc1ccc(Br)cc1)NC1CC1 the results were SARS PLpro yeast -2%, CHX counter 10, NS1 inh -2%, Pf growth 48h 23%, Shiga inhibitor 17 and Pf growth 96h 1%.
Cc1cc(/C=N/O)c(C)n1-c1ccc(Br)cc1 was read as SARS PLpro yeast -3%, CHX counter 6, NS1 inh 7%, Pf growth 48h inconclusive, Shiga inhibitor -3 and Pf growth 96h inconclusive.
`COc1ccc(S(=O)(=O)N(Cc2ccccc2)c2ccccc2C(=O)O)cc1` gave SARS PLpro yeast -4%, CHX counter -2, NS1 inh inconclusive, Pf growth 48h 2% and Pf growth 96h 13µM*.
For O=C(COc1ccc(Cl)cc1Cl)NC(=S)Nc1ccccc1C(=O)O the results were SARS PLpro yeast -1%, CHX counter 23*, NS1 inh -8%, Pf growth 48h 34%, Shiga inhibitor 35* and Pf growth 96h 76%.
O=C(CCN1C(=O)C2C3C=CC(C3)C2C1=O)NCCc1ccccc1 (stereo not drawn) was read as SARS PLpro yeast -7%, CHX counter 9.7*, NS1 inh -5%, Pf growth 48h 29%, Shiga inhibitor 19 and Pf growth 96h inconclusive.
`Cc1cc(N)ccc1-c1cc2ccccc2oc1=O` gave SARS PLpro yeast 0%, CHX counter 17*, NS1 inh 3%, Pf growth 48h 35% and Pf growth 96h inconclusive.
Screening COc1ccc(C2(CNC(=O)c3ccc(OCC(C)C)cc3)CCOCC2)cc1 returned SARS PLpro yeast -26%, CHX counter -2, NS1 inh -2%, Pf growth 48h inconclusive, Shiga inhibitor -30 and Pf growth 96h inconclusive.
`O=C(NCc1ccncc1)c1ccccc1Nc1ccc(SC(F)F)cc1` gave SARS PLpro yeast -10%, CHX counter -2, NS1 inh -65%, Pf growth 48h inconclusive, Shiga inhibitor -6 and Pf growth 96h inconclusive.
For CC(=O)Nc1sc(C)c(C)c1C(=O)OCC(=O)N(CCC#N)c1cc(C)cc(C)c1 the results were SARS PLpro yeast -3%, Pf growth 48h inconclusive and Pf growth 96h inconclusive.
Screening COc1cccc(C(=O)Nc2ccc(NC(=O)C3CCCCC3C(=O)O)cc2)c1 (stereo not drawn) returned SARS PLpro yeast 26%, CHX counter 39*, NS1 inh 6%, Pf growth 48h -4%, Shiga inhibitor 21 and Pf growth 96h -20%.
For CCOc1ccc(NC(=O)C(=O)NCCN2CCN(S(=O)(=O)c3ccc(C)cc3)CC2)cc1 the results were SARS PLpro yeast -2%, CHX counter -3, NS1 inh 1%, Pf growth 48h -28%, Shiga inhibitor -6 and Pf growth 96h 41%.
For O=C(CCc1ccccc1)Nc1ccc(S(=O)(=O)N2CCCC2)cc1 the results were SARS PLpro yeast 1%, CHX counter -2, NS1 inh 1%, Pf growth 48h inconclusive, Shiga inhibitor -1 and Pf growth 96h 8.3µM*.
`Fc1ccc(CN2CCCN(Cc3nc(-c4ccc5c(c4)OCO5)no3)CC2)cc1` gave SARS PLpro yeast 0%, CHX counter 15*, NS1 inh -3%, Pf growth 48h -13%, Shiga inhibitor 12 and Pf growth 96h 10%.
`COc1ccc(OC)c(C2C(C(=O)N(C)C)=C(C)Nc3nc4ccccc4n32)c1` (stereo not drawn) gave SARS PLpro yeast 2%, CHX counter -1, NS1 inh 5%, Pf growth 48h 7%, Shiga inhibitor -13 and Pf growth 96h inconclusive.
O=[N+]([O-])c1ccc(N2CCN(S(=O)(=O)c3ccccc3)CC2)cc1NCC1CCCO1 (stereo not drawn) was read as SARS PLpro yeast -7%, CHX counter -3, NS1 inh 14%, Pf growth 48h 8%, Shiga inhibitor -8 and Pf growth 96h inconclusive.
